Experiment [1] can be described thus: stimulators of nuclear beta-catenin in C2C12, primary screen, imaging, WNT3A-conditioned medium, mouse C2C12, NPC library (AID 1117326; in the data active = nuclear beta-catenin stimulation mostly above about 4.2%, no sharp cut-off; inactive = mostly below about 10%; note: reference of the scale not given here). The settings on record: stronger effect = higher value.
Experiment [2] is described as follows: stimulators of insulin release from INS-1E, primary screen, cell-based, 5 mM glucose, NPC library (AID 1117329;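 active = compound raises insulin release from rat beta cells at 5 mM glucose, no numeric limit stated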; note: reference of the scale not given here). The note with it: rat INS-1E insulin secretion, at 10 µM, stronger effect = higher value.
The nature of experiment [3]: growth inhibition of GSK3B-pretreated HCT116 cells – cell-based, CellTiter-Glo, 0.2 to 20 µM (AID 1117336;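 active = compounds lowering colon cancer cell viability after pretreatment blocking the GSK3B kinase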). The note with it: HCT116 viability after GSK3B inhibitor, at 20 µM, stronger effect = higher value. For orientation: In ATP-based viability assays light output follows the ATP content of the culture.
Experiment [4] in a line: inhibition of endothelial tube formation, primary screen, imaging, VEGF stimulated, CD31 staining, tube area, NPC library (AID 1117340;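 active = compound that reduces growth-factor-driven endothelial tube area in a mixed cell culture, no cutoff stated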). The note with it: VEGF-stimulated ADSC/ECFC co-culture, at 10 µM, stronger effect = higher value.
The nature of experiment [5]: glucagon-like peptide 1 release enhancers, primary assay, NCI-H716 cell line, NPC library (AID 1117341;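 active = compound raises GLP1 secretion from the human gut endocrine cells, with no numeric limit stated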; note: reference of the scale not given here). The note with it: NCI-H716 cells, at 10 µM, stronger effect = higher value.
The nature of experiment [6]: HCT116 colon cancer cell growth inhibition, primary screen, CellTiter-Glo luminescence, NPC library (AID 1117342;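 active = compounds that lower survival of HCT116 colon cancer cells in the luminescence readout, no numeric limit stated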). The note with it: at 20 µM (top of the series).
The nature of experiment [7]: CellTiter-Glo luminescent readout of SW480 viability loss, NPC library primary (AID 1117343). The note with it: CellTiter-Glo luminescence; at 20 µM (top of the series).
A short description of experiment [8]: decreased DLD-1 cellular survival, CellTiter-Glo luminescent readout, NPC compound collection, primary HTS (AID 1117346;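 active = compounds that lower survival of DLD-1 colon cancer cells in the luminescence readout, no cutoff given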). The settings on record: DLD-1 viability, CellTiter-Glo luminescence; at 20 µM (top of the series).

Calls of active or inactive are those of the source.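 Rule for the calls, unless noted: active = compounds that lower viability of the colon cancer cells in the luminescence readout, with no numeric limit stated; inactive = the rest.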

As to `COc1cc(C(=S)N2CCOCC2)cc(OC)c1OC`, the nuclear beta-catenin stimulation in experiment [1] (at 10 µM) was -0.6% (inactive); in experiment [1] (stimulation, at 2 µM), 2%. In addition, the insulin secretion stimulation in experiment [2] was 1.5% (inactive). Moreover, in experiment [3], the viability decrease is -0.85% (inactive). The tube area decrease in experiment [4] is -15.3% (inactive). Also, the GLP1 secretion stimulation in experiment [5] was -0.3% (inactive). The inhibition of viability in experiment [6] is -1.2% (inactive). In addition, the viability decrease (inhibition) in experiment [7] was 9.6% (inactive); in experiment [8], 1.7% (inactive).
In the case of `CN1CCN(N)CC1`, the nuclear beta-catenin stimulation in experiment [1] (at 10 µM) is 1.1% (inactive); in experiment [1] (stimulation, at 2 µM), 0.7%. The insulin secretion stimulation in experiment [2] is 1.5% (inactive). Further, in experiment [3], the viability decrease is -1.2% (inactive). In addition, in experiment [4], the tube area decrease was -7.3% (inactive). For the same compound, the GLP1 secretion stimulation in experiment [5] is 0.5% (inactive). Further, in experiment [6], the inhibition of viability is 0.1% (inactive). The viability decrease (inhibition) was -13.8% (inactive) in experiment [7] and 10.2% (inactive) in experiment [8].
For `CCCSS/C(CCO)=C(\C)N(C=O)Cc1cnc(C)nc1N`, the nuclear beta-catenin stimulation in experiment [1] (at 10 µM) is -1.4% (inactive); in experiment [1] (stimulation, at 2 µM), -0.7%. The insulin secretion stimulation in experiment [2] is 10.2% (inactive). Moreover, the viability decrease in experiment [3] is 33.3% (inactive). Also, the tube area decrease in experiment [4] is 55.3% (active). In addition, the GLP1 secretion stimulation in experiment [5] was -4.8% (inactive). Also, the inhibition of viability in experiment [6] is 19.1% (inactive). The viability decrease (inhibition) in experiment [7] was 45.4% (inactive); in experiment [8] it was 65.6% (active).
Turning to `CCC(C(=O)NC(=O)NC(C)=O)c1ccccc1` (centres undefined), the nuclear beta-catenin stimulation in experiment [1] (at 10 µM) was 0.9% (inactive); in experiment [1] (stimulation, at 2 µM) it was 0.2%. For the same compound, in experiment [2], the insulin secretion stimulation is 0.6% (inactive). Besides, in experiment [3], the viability decrease is 78.3% (active). In experiment [4], the tube area decrease is 7.5% (inactive). Besides, the GLP1 secretion stimulation in experiment [5] was -4.7% (inactive). Also, the inhibition of viability in experiment [6] is 46.2% (inactive). Also, the viability decrease (inhibition) in experiment [7] is 70.3% (active); in experiment [8] it was 6.1% (inactive).
In the case of `COc1cc2nc(Cl)nc(N)c2cc1OC`, the nuclear beta-catenin stimulation was 0.1% (inactive) in experiment [1] (at 10 µM) and -1.5% in experiment [1] (stimulation, at 2 µM). Besides, the insulin secretion stimulation in experiment [2] was 2.8% (inactive). Further, the viability decrease in experiment [3] was 13.3% (inactive). Further, in experiment [4], the tube area decrease was 9.3% (inactive). Also, in experiment [5], the GLP1 secretion stimulation was 0.6% (inactive). Also, the inhibition of viability in experiment [6] was 22.3% (inactive). The viability decrease (inhibition) in experiment [7] was -4.5% (inactive); in experiment [8], 21.8% (inactive).
For `CC(=O)OC[C@H]1O[C@@](COC(C)=O)(O[C@H]2O[C@H](COC(C)=O)[C@@H](OC(C)=O)[C@H](OC(C)=O)[C@H]2OC(C)=O)[C@@H](OC(C)=O)[C@@H]1OC(C)=O`, the nuclear beta-catenin stimulation is 0.3% (inactive) in experiment [1] (at 10 µM) and -0.8% in experiment [1] (stimulation, at 2 µM). For the same compound, the insulin secretion stimulation in experiment [2] was -0.2% (inactive). Moreover, the viability decrease in experiment [3] was -1% (inactive). Also, the tube area decrease in experiment [4] was 0.8% (inactive). The GLP1 secretion stimulation in experiment [5] is -0.5% (inactive). Further, in experiment [6], the inhibition of viability is 3.93% (inactive). Further, the viability decrease (inhibition) is 16.6% (inactive) in experiment [7] and -8% (inactive) in experiment [8].
In the case of `Cc1ncc(CO)c(CN)c1O`, the nuclear beta-catenin stimulation in experiment [1] (at 10 µM) is 1.3% (inactive); in experiment [1] (stimulation, at 2 µM), 2.3%. For the same compound, the insulin secretion stimulation in experiment [2] is 0.6% (inactive). The viability decrease in experiment [3] is 4.25% (inactive). For the same compound, the tube area decrease in experiment [4] is -13.4% (inactive). Moreover, in experiment [5], the GLP1 secretion stimulation is 0.1% (inactive). For the same compound, in experiment [6], the inhibition of viability was -3.2% (inactive). In addition, the results for the viability decrease (inhibition) in experiment [7] and in experiment [8] were 91.3% (active) and 9.5% (inactive), respectively.
On to `CC1CC(=O)NN=C1c1ccc(NCC(C)(C)NCC(O)COc2cc(Cl)ccc2C#N)cc1` (centres undefined), for which the nuclear beta-catenin stimulation in experiment [1] (at 10 µM) is -1.8% (inactive); in experiment [1] (stimulation, at 2 µM) it was 1.1%. In addition, in experiment [2], the insulin secretion stimulation was 31.3% (active). In experiment [3], the viability decrease was -8% (inactive). In addition, the tube area decrease in experiment [4] was 11.2% (inactive). Also, in experiment [5], the GLP1 secretion stimulation was 1% (inactive). Moreover, the inhibition of viability in experiment [6] was 23.2% (inactive). Further, the results for the viability decrease (inhibition) in experiment [7] and in experiment [8] were 5.4% (inactive) and 15.4% (inactive), respectively.
As for `CCOC(=O)CN1CCCC1=O`, the nuclear beta-catenin stimulation in experiment [1] (at 10 µM) is 1.9% (inactive); in experiment [1] (stimulation, at 2 µM), 21%. Further, the insulin secretion stimulation in experiment [2] was 2.1% (inactive). In addition, in experiment [3], the viability decrease was 1.1% (inactive). The tube area decrease in experiment [4] was -17.2% (inactive). The GLP1 secretion stimulation in experiment [5] is -1.8% (inactive). The inhibition of viability in experiment [6] is -0.8% (active). The results for the viability decrease (inhibition) in experiment [7] and in experiment [8] were -15.1% (inactive) and 1% (inactive), respectively.
For `N[C@@H](CSCCCO)C(=O)O`, the nuclear beta-catenin stimulation in experiment [1] (at 10 µM) was -1.1% (inactive); in experiment [1] (stimulation, at 2 µM), 1.4%. The insulin secretion stimulation in experiment [2] was -0.6% (inactive). For the same compound, the viability decrease in experiment [3] is -4.55% (inactive). Moreover, the tube area decrease in experiment [4] is 1.7% (inactive). In addition, the GLP1 secretion stimulation in experiment [5] was -0.3% (inactive). Besides, in experiment [6], the inhibition of viability is -17.6% (inactive). Moreover, the viability decrease (inhibition) in experiment [7] is 17.3% (inactive); in experiment [8] it was -1.1% (inactive).
In the case of `CC(C)c1cc2c(cc1S(=O)(=O)O)[C@@]1(C)CCC[C@@](C)(C(=O)O)[C@@H]1CC2`, the nuclear beta-catenin stimulation in experiment [1] (at 10 µM) was -1% (inactive); in experiment [1] (stimulation, at 2 µM) it was -3.3%. Further, the insulin secretion stimulation in experiment [2] was 1.4% (inactive). Besides, the viability decrease in experiment [3] was 3.3% (inactive). Moreover, the tube area decrease in experiment [4] is -20.8% (inactive). Besides, in experiment [5], the GLP1 secretion stimulation was -1.8% (inactive). Besides, in experiment [6], the inhibition of viability is 5.2% (inactive). The viability decrease (inhibition) is -5.2% (inactive) in experiment [7] and 11.9% (inactive) in experiment [8].
With `Cc1ccc(C(C)OC(=O)C2(C)CCC(C(=O)O)C2(C)C)cc1` (centres undefined), the nuclear beta-catenin stimulation in experiment [1] (at 10 µM) was -0.2% (inactive); in experiment [1] (stimulation, at 2 µM), -2.1%. Further, the insulin secretion stimulation in experiment [2] is 2.1% (inactive). Further, the viability decrease in experiment [3] was -5% (inactive). Further, in experiment [4], the tube area decrease is -0.8% (inactive). The GLP1 secretion stimulation in experiment [5] was 0.6% (inactive). Also, the inhibition of viability in experiment [6] is 0.3% (inactive). The viability decrease (inhibition) is -11.8% (inactive) in experiment [7] and 14.4% (inactive) in experiment [8].
Regarding `CCCN(CCC)C(=O)C(CCC(=O)OCCCN1CCN(CCOC(=O)Cc2c(C)n(C(=O)c3ccc(Cl)cc3)c3ccc(OC)cc23)CC1)NC(=O)c1ccccc1` (centres undefined), the nuclear beta-catenin stimulation in experiment [1] (at 10 µM) is 51% (active); in experiment [1] (stimulation, at 2 µM) it was -0.4%. In experiment [2], the insulin secretion stimulation was 0.4% (inactive). Besides, the viability decrease in experiment [3] is 113% (active). Further, in experiment [4], the tube area decrease is 25.9% (inactive). Further, the GLP1 secretion stimulation in experiment [5] is 3.5% (inactive). Also, the inhibition of viability in experiment [6] was 113% (active). The viability decrease (inhibition) in experiment [7] is 120% (active); in experiment [8], 93.3% (active).
In the case of `O=C(O)c1cn(C2CC2)c2cc(Cl)c(F)cc2c1=O`, the nuclear beta-catenin stimulation is 0% (inactive) in experiment [1] (at 10 µM) and -1.8% in experiment [1] (stimulation, at 2 µM). Moreover, the insulin secretion stimulation in experiment [2] is 2.05% (inactive). In addition, the viability decrease in experiment [3] is 55.5% (active). In addition, in experiment [4], the tube area decrease is -14.6% (inactive). For the same compound, the GLP1 secretion stimulation in experiment [5] is -3.9% (inactive). For the same compound, in experiment [6], the inhibition of viability was 42.5% (inactive). Also, the viability decrease (inhibition) in experiment [7] and in experiment [8] was -3.8% (inactive) each time.
With `CC(C)=CCC/C(C)=C/CC/C(C)=C/C(=O)OCC(=O)[C@@]1(O)CC[C@H]2[C@@H]3CCC4=CC(=O)C=C[C@]4(C)[C@H]3[C@@H](O)C[C@@]21C`, the nuclear beta-catenin stimulation in experiment [1] (at 10 µM) is -1% (inactive); in experiment [1] (stimulation, at 2 µM), 0%. The insulin secretion stimulation in experiment [2] was -2% (inactive). The viability decrease in experiment [3] was 92.3% (active). Moreover, in experiment [4], the tube area decrease was 107% (active). The GLP1 secretion stimulation in experiment [5] is -0.8% (inactive). Moreover, in experiment [6], the inhibition of viability was 98.2% (active). In addition, the viability decrease (inhibition) in experiment [7] is 86.2% (active); in experiment [8], 88.5% (active).
As to `CCCCCCCCCCCCCCCCCCNC(=O)OC1CCN(C(=O)OC[C@H](COC(=O)N(Cc2cccc[n+]2CC)C(=O)c2ccccc2OC)OC)CC1`, the nuclear beta-catenin stimulation in experiment [1] (at 10 µM) is 10.2% (inactive); in experiment [1] (stimulation, at 2 µM), 0.5%. Further, the insulin secretion stimulation in experiment [2] was 117% (active). In addition, the viability decrease in experiment [3] was 110% (active). Further, in experiment [4], the tube area decrease is 111% (active). Further, the GLP1 secretion stimulation in experiment [5] is 213% (active). Also, the inhibition of viability in experiment [6] was 112% (active). For the same compound, the results for the viability decrease (inhibition) in experiment [7] and in experiment [8] were 131% (active) and 101% (active), respectively.
